# Test results taken from PubChem BioAssay (NCATS).
# Results filed as inconclusive are left out. Entries that show only a call come without a potency. A number with no mark means an inactive call. Active and inactive are the calls of the source. Calls come from the whole dose curve; as a rule, active = well fitted curve in the direction sought with a large enough effect; inconclusive = small, poorly fitted or top-dose-only effect, or another doubt; inactive = no such curve, though single readings can be large; an effect the other way counts as inactive or inconclusive.
# Legend:
# [1] = biological target: Rap guanine nucleotide exchange factor 3 (Homo sapiens) (UniProt O95398); test: Confirmatory qHTS for antagonist of cAMP-regulated guanine nucleotide exchange factor 3 (EPAC1) (AID 1645880); note: nearly all actives have a fitted effect of over 55% in size; note: potency is the fitted concentration of half-maximal effect
# Sequence of Rap guanine nucleotide exchange factor 3 (Homo sapiens) (O95398 whole entry, looked up): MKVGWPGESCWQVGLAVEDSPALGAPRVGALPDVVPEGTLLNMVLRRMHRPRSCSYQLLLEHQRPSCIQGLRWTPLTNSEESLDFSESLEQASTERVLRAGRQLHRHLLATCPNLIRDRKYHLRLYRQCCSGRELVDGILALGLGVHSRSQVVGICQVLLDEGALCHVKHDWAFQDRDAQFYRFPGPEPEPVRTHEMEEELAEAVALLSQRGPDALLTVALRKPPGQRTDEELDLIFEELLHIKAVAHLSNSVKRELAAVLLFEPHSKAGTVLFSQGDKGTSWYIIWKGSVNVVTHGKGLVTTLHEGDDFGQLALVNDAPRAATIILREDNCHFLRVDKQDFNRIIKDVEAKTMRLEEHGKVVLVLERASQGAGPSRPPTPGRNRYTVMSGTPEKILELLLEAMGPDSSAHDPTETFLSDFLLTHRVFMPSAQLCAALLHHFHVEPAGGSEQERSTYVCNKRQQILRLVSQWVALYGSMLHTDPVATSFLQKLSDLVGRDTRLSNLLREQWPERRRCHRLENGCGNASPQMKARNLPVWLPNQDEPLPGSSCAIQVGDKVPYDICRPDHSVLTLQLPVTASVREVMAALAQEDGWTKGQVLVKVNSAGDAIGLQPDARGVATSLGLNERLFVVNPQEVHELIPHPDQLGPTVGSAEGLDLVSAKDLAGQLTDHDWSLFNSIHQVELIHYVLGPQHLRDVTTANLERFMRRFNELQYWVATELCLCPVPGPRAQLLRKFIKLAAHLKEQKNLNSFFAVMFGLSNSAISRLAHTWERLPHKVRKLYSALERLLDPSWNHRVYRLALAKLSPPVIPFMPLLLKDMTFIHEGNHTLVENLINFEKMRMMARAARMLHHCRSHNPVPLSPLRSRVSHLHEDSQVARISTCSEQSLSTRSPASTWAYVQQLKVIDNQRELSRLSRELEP
# Summary of the method: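 Released BODIPY-GDP fluoresces less than Rap1-bound BODIPY-GDP; the signal is followed at 480/540 nm at 5-min intervals over 30 min, after 5 min at room temperature. Reactions contain 100 nM EPAC1, 250 nM RAP1B-BODIPY-GDP and 50 uM GDP; results are normalized to ATA and DMSO.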
# [2] = biological target: Rap guanine nucleotide exchange factor 3 (Homo sapiens) (UniProt O95398); test: Confirmatory qHTS for agonist of cAMP-regulated guanine nucleotide exchange factor 3 (EPAC1) (AID 1645881);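 note: EPAC1 catalysed release of BODIPY-GDP from Rap1B seen as fluorescence loss; nearly all actives have a fitted effect of over 75% in size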
# [3] = biological target: Rap guanine nucleotide exchange factor 4 (Homo sapiens) (UniProt Q8WZA2); test: Confirmatory qHTS for agonist of cAMP-regulated guanine nucleotide exchange factor 4 (EPAC2) (AID 1645884);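 note: nucleotide exchange releases bodipy-GDP from Rap1 and this lowers its fluorescence; nearly all actives have a fitted effect of over 65% in size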
# Sequence of Rap guanine nucleotide exchange factor 4 (Homo sapiens) (Q8WZA2 whole entry, looked up): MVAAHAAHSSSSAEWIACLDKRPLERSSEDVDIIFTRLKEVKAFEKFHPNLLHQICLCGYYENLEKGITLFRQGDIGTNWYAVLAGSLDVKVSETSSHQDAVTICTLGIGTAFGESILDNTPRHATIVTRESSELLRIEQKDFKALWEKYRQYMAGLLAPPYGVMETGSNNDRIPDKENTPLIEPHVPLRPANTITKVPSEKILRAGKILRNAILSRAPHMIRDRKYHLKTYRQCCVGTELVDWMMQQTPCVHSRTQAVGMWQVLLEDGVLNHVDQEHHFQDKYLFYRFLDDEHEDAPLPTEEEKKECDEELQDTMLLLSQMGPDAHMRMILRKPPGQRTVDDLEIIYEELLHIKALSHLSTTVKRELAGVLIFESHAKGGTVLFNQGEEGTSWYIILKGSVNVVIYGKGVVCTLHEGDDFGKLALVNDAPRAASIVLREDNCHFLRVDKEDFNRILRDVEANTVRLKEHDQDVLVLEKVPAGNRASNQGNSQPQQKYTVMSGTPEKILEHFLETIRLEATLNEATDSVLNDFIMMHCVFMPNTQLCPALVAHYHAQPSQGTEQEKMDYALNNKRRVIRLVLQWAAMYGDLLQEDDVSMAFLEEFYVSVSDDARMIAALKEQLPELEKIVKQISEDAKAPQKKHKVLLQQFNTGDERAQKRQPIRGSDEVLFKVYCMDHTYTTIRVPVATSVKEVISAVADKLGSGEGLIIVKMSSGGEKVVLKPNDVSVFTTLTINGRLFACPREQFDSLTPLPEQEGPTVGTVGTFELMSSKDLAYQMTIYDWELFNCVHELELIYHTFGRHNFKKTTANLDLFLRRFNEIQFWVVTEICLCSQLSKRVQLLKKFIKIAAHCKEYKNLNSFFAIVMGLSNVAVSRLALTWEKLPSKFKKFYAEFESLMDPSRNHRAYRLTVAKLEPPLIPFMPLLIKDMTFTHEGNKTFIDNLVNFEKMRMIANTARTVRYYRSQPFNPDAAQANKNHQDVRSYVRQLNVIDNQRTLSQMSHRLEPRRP
# [4] = biological target: Rap guanine nucleotide exchange factor 4 (Homo sapiens) (UniProt Q8WZA2); test: Confirmatory qHTS for antagonist of cAMP-regulated guanine nucleotide exchange factor 4 (EPAC2) (AID 1645885); note: nearly all actives have a fitted effect of over 25% in size; note: potency is the fitted concentration of half-maximal effect
# [5] = biological target: Rap guanine nucleotide exchange factor 3 (Homo sapiens) (UniProt O95398); test: Counterscreen qHTS for antagonist of cAMP-regulated guanine nucleotide exchange factor 3 (EPAC1) (AID 1645888)
# Summary of the method: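 Measured: fluorescence of BODIPY-GDP bound to Rap1B, which falls as exchange proceeds. Conditions include 50 uM competing GDP, 5 and 30 min reads, and a later cAMP challenge for antagonist detection.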
SMILES,Potency [1],Potency [2],Potency [3],Potency [4],Potency [5],outcome [4],activation [3],"activity change, negative = inhibition [5]"
CN(C)C(=O)c1cccc(-c2cnc3c(NC=O)cc(-c4ccc(F)cc4)cn23)c1,inactive,inactive,inactive,inactive,inactive,,,
Cc1ccc(CN2C(=O)CSC2c2ccccc2F)cc1 (stereo unspecified),inactive,inactive,inactive,33.8 µM (active),inactive,,,
CN(C)c1ccc(/C=C/c2ccnc3ccc4ccccc4c23)cc1,49.8 µM (active),inactive,inactive,55.5 µM (active),,,,
CCOC(=O)N1CCN(c2ccc(S(=O)(=O)N(Cc3ccccc3)Cc3ccccc3)cn2)CC1,inactive,inactive,inactive,inactive,inactive,,,
CCc1ccccc1NC(=O)c1oc(=O)c2ccccc2c1-c1ccccc1,inactive,inactive,inactive,inactive,,,,
COc1ccc2cc(-c3cn4c(n3)sc3cc(F)ccc34)c(=O)oc2c1,inactive,inactive,inactive,inactive,,,,
CCOC(=O)C1CCCN(c2cc(=O)n(C3CCCCC3)c(=O)[nH]2)C1 (stereo unspecified),inactive,inactive,inactive,inactive,,,,
COc1ccc(OC)c(-c2nc3c(C#N)c[nH]n3c2NC2CCCCC2)c1,inactive,inactive,inactive,,,inactive [at 12.7 µM],,
CCOC(=O)CSc1nc(C)c2cc(C)c(C)cc2n1,inactive,inactive,inactive,inactive,inactive,,,
CCCCCC(=O)Nc1ccc(C2C(=O)c3ccccc3C2=O)cc1,inactive,inactive,inactive,inactive,inactive,,,
Cn1cccc1C(=O)NC(=O)COC(=O)c1cc(S(=O)(=O)N2CCCCC2)ccc1Cl,inactive,inactive,inactive,inactive,inactive,,,
COc1ccc(NC(=O)c2ccc3c(SCC(=O)O)c4c(nc3c2)CCCC4)c(OC)c1,75.7 µM (active),inactive,inactive,inactive,inactive,,,
COCCCn1c(-c2ccccc2)nc2ccccc2c1=O,inactive,inactive,inactive,inactive,,,,
CC(=O)CCc1oc2ccc(C)cc2c1-c1ccccc1,inactive,inactive,inactive,inactive,,,,
Cc1ccc(S(=O)(=O)N2[C@@H](c3ccc(C(C)(C)C)cc3)C(C(=O)O)=CC[C@H]2c2ccc(C(C)C)cc2)cc1,19 µM (active),inactive,inactive,inactive,,,,
CNc1c(-n2cc(C(=O)OC)c(C(=O)OC)c2C(=O)OC)c(=O)n(C)c(=O)n1C,inactive,inactive,inactive,inactive,inactive,,,
Cc1cn2c(=O)cc(COC(=O)c3ccc(NC(=O)C(C)Oc4ccccc4)cc3)nc2s1 (stereo unspecified),inactive,inactive,inactive,inactive,inactive,,,
Cc1ccc2c(c1)CCCN2C(=O)c1cc(C)c(C)s1,inactive,inactive,inactive,,,inactive [at 12.7 µM],,
Cc1ccccc1OCCn1cnc2c(N)ncnc21,inactive,inactive,inactive,inactive,inactive,,,
CN(Cc1cccc2ncccc12)C(=O)c1cnn(-c2nccc(-c3ccccc3F)n2)c1C1CC1,inactive,inactive,inactive,15.6 µM (active),,,,
Cc1cc(NC(=O)CSc2nc(-c3ccccc3)nc3c2c(=O)n(C)c(=O)n3C)no1,inactive,inactive,,inactive,,,"0% [at 17.1 µM, percent relative to cAMP agonist control]",
CN(c1ccc(C(=O)NCc2ccc3c(c2)OCO3)cc1)S(=O)(=O)c1ccccc1,inactive,inactive,inactive,inactive,inactive,,,
COc1ccc(CCNC(=O)CSc2nc3nc(C)c(Cc4ccc(C)cc4)c(C)n3n2)cc1OC,inactive,inactive,inactive,inactive,inactive,,,
Cc1cc(N(C)C)cc(C)c1/C=C/c1ccnc2ccccc12,inactive,inactive,inactive,13.9 µM (active),,,,
COc1ccc(CNC(=O)[C@@H]2CC=C[C@@H]3CCN(Cc4ccccc4)C(=O)[C@@H]32)cc1,inactive,inactive,inactive,inactive,,,,

SMILES,Potency [1],Potency [2],Potency [3],Potency [4],Potency [5],outcome [4],activation [3],"activity change, negative = inhibition [5]"
Cc1cc(Cl)ccc1-n1c(CCC(=O)O)ccc1-c1cccs1,inactive,inactive,inactive,inactive,inactive,,,
CCC1CCCCN1CCCNC(=O)CCC(=O)N1CC(C)Oc2ccccc21 (stereo unspecified),inactive,inactive,inactive,inactive,,,,
COc1ccc(N2CCN(C(=O)c3noc4c3CCCCC4)CC2)cc1,inactive,inactive,inactive,inactive,inactive,,,
COc1ccc(C(=O)NCC2(c3ccccc3)CCCC2)c(OC)c1,inactive,inactive,,inactive,,,"-2.19% [at 17.1 µM, percent relative to cAMP agonist control]",-13.7% [at 30.8 µM]
CC(C)CC1C(=O)N(Cc2cn(CCC3OCCO3)nn2)CCS(=O)(=O)N1Cc1ccc(-c2ccc(F)cc2)cc1 (stereo unspecified),inactive,inactive,,4.26 µM (active),,,"7.64% [at 17.1 µM, percent relative to cAMP agonist control]",-16% [at 30.8 µM]
Cc1ccc2nc3sc(C(=O)N4CCCc5ccccc54)c(N)c3cc2c1,inactive,inactive,,inactive,,,"4.98% [at 17.1 µM, percent relative to cAMP agonist control]",-0.0356% [at 30.8 µM]
O=C1Nc2ccccc2Nc2ncccc21,inactive,inactive,,inactive,,,"-4.86% [at 17.1 µM, percent relative to cAMP agonist control]",0.957% [at 30.8 µM]
O=S(=O)(Nc1nccs1)c1ccc(NCc2cc(Br)cc(Br)c2O)cc1,56.2 µM (active),inactive,,1.51 µM (active),,,"-0.584% [at 17.1 µM, percent relative to cAMP agonist control]",9.07% [at 30.8 µM]
CCOc1ccc(C(=O)Nc2ccc3c(c2)N(C(C)=O)CCC3)cc1OCC,inactive,inactive,inactive,inactive,inactive,,,
COc1cc(/C=C(/C#N)c2nc(-c3cc4ccccc4oc3=O)cs2)ccc1O,inactive,inactive,inactive,,inactive,inactive [at 12.7 µM],,
COc1cccc(NC(=O)CCNC(=O)Cn2ccc3ccccc3c2=O)c1,inactive,inactive,inactive,inactive,inactive,,,
COC(=O)c1cc2sccc2n1Cc1c(C)cc(C)cc1C,inactive,inactive,inactive,inactive,inactive,,,
COc1cc(/C=C/C(=O)OCC(=O)Nc2oc(C)c3c(C)n[nH]c(=O)c23)ccc1OC(F)F,inactive,inactive,inactive,inactive,inactive,,,
CC1(c2ccccc2)CC(C)(C)N2C(=O)Cc3cccc1c32 (stereo unspecified),inactive,inactive,inactive,33.8 µM (active),inactive,,,
CC1(C)CC(=O)C=C(c2ccc(F)cc2OCc2ccccc2)C1,inactive,inactive,inactive,inactive,inactive,,,
CC1CN(C(=O)CCC(=O)NCc2cccc(Cl)c2)c2ccccc2S1 (stereo unspecified),inactive,inactive,inactive,inactive,inactive,,,
Cc1ccc(C)c(COC(=O)c2cc(S(=O)(=O)N3CCCCC3)ccc2N2CCOCC2)c1,inactive,inactive,inactive,inactive,inactive,,,
Cc1ccc(C)c(-c2ccc(=O)n(Cc3cccc(Br)c3)n2)c1,inactive,inactive,inactive,19 µM (active),inactive,,,
COc1ccc(S(=O)(=O)N2CCOC23CCN(S(=O)(=O)c2cc(F)ccc2F)CC3)cc1,inactive,inactive,,inactive,,,"4.71% [at 17.1 µM, percent relative to cAMP agonist control]",-8.89% [at 30.8 µM]
CCc1cccc2sc(N3CCN(C(=O)C4CC4)CC3)nc12,inactive,inactive,inactive,,inactive,inactive [at 12.7 µM],,
O=S(=O)(c1cc(O)ccc1O)c1cccc2c(S(=O)(=O)c3cc(O)ccc3O)cccc12,44.7 µM (active),inactive,,inactive,,,"5.63% [at 17.1 µM, percent relative to cAMP agonist control]",-9.89% [at 30.8 µM]
O=C(Cn1cc(SCc2ccc(Cl)cc2)c2ccccc21)N1CCCC1,inactive,inactive,inactive,inactive,inactive,,,
Nn1cnnc1N/N=C/c1ccc(Cl)c([N+](=O)[O-])c1,inactive,inactive,inactive,inactive,inactive,,,
CCOc1cc(/C=C2\SC(=S)N(NS(=O)(=O)c3ccccc3)C2=O)ccc1O,33.8 µM (active),inactive,inactive,42.6 µM (active),inactive,,,
C=CCn1c(SCC(=O)Nc2sccc2C(N)=O)nc2sc(CC)cc2c1=O,inactive,inactive,,inactive,,,"6.26% [at 17.1 µM, percent relative to cAMP agonist control]",-8.95% [at 30.8 µM]
